In the library only some 11% were active in any assay of this set; here they are far more common.
L3MBTL1 block – qHTS Assay for the Inhibitors of L3MBTL1 | Lethal(3)malignant brain tumor-like protein 1 (Homo sapiens), Q9Y468 | AlphaScreen L3MBTL1–H3K9me1 peptide binding | Potency, µM (series often up to 57.1 µM), most hits filed as inhibitors | hit rate 0.66% among 230,000 | AID 485360, 2010; further: nearly all actives have a fitted effect of over 60% in size
Target sequence (Q9Y468 whole entry, looked up): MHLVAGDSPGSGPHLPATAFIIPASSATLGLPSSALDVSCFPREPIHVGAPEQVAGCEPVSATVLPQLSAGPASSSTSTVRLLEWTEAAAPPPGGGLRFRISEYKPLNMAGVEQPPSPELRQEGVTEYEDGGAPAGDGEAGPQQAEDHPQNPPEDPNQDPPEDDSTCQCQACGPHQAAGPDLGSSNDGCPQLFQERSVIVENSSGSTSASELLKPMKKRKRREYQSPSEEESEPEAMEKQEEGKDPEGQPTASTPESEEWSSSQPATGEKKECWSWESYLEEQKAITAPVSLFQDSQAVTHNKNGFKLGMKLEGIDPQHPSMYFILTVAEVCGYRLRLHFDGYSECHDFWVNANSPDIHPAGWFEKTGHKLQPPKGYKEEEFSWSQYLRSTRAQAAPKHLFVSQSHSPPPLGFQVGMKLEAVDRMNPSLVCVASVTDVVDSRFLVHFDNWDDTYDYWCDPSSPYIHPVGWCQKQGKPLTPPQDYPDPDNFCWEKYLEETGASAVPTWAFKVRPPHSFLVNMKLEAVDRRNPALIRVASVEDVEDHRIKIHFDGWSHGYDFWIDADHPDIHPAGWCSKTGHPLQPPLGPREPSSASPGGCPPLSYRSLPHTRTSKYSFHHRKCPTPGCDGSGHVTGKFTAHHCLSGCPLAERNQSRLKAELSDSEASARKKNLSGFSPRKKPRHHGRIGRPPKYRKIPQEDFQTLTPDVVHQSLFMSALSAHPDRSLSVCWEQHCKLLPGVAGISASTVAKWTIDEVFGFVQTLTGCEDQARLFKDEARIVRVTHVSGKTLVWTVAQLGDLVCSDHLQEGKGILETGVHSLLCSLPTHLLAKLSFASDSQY
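AlphaScreen proximity signal between nickel-chelate acceptor and streptavidin donor beads (final 10 ug/mL) reports binding of 50 nM L3MBTL1 to 75 nM biotin-H3 K9me1 peptide; complex incubated with compounds 30 min at room temperature; cefsulodin titration as control.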
G9a inh-1 – qHTS Assay for Inhibitors of Histone Lysine Methyltransferase G9a; Potency, µM (doses to about 102 µM), most hits filed as inhibitors; Histone-lysine N-methyltransferase EHMT2 (Homo sapiens), Q96KQ7; hit rate 8.8% among 350,000; G9a H3K9 monomethylation, AlphaScreen, 2 h; further: nearly all actives have a fitted effect of over 75% in size
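Compounds were preincubated with 20 nM G9a for 15 min, after which biotinylated H3K9 peptide (500 nM) and SAM (20 uM) started a 2 h room-temperature reaction. Monomethylated product was quantified by antibody-based AlphaScreen chemiluminescence.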
HP1b chromo inh – HTS for Inhibitors of HP1-beta Chromodomain Interactions with Methylated Histone Tails; AID 540317, 2011; AlphaScreen HP1-beta / biotin-H3K9me3 peptide binding; hit rate 0.56% among 390,000; Potency, µM (series often up to 114 µM), actives largely listed as inhibitors; Chromobox protein homolog 1 (Homo sapiens), P83916; further: nearly all actives have a fitted effect of over 70% in size
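AlphaScreen: HP1-beta (50 nM) preformed 30 min with biotin-H3(1-18)K9me3 peptide (50 nM) in PBS pH 7.4, 0.01% Tween-20. Compound added for 30 min at RT, then streptavidin donor/nickel chelate acceptor beads (10 ug/mL) for 30 min.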
JMJD2A Tudor inh – qHTS Assay for Inhibitors of JMJD2A-Tudor Domain; Lysine-specific demethylase 4A (Homo sapiens), O75164; AlphaScreen JMJD2A-Tudor / H3K4me3 peptide binding; Potency, µM (highest dose often 114 µM), actives largely listed as inhibitors; hit rate 4.4% among 390,000; further: nearly all actives have a fitted effect of over 50% in size
BAZ2B inh – qHTS Assay for Inhibitors of BAZ2B; AlphaScreen BAZ2B-H3K14Ac peptide displacement; Potency, µM (titrated, usually from 114 µM), hits mostly inhibitors; hit rate 4.4% among 360,000; AID 504333, 2011; further: nearly all actives have a fitted effect of over 60% in size
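Complex of BAZ2B and biotin-H3K14Ac (50 nM apiece) forms over 30 min at RT, then faces library compounds up to 110 uM for another 30 min; AlphaScreen beads added, 20 min dark incubation, luminescence read.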
G9a inh-2 – qHTS Assay for Inhibitors of Histone Lysine Methyltransferase G9a: Hit Confirmation. hit rate 89% among 370. shares compounds with JMJD2A Tudor inh. G9a H3K9 monomethylation, AlphaScreen, 2 h. Potency, µM, actives largely listed as inhibitors; further: nearly all actives have a fitted effect of over 65% in size
RGS4 confirm – qHTS for Inhibitors of Regulator of G Protein Signaling(RGS) 4: Hit Validation. shares compounds with JMJD2A Tudor inh. RGS4 GAP activity, Transcreener GDP fluorescence polarization. Potency, µM, actives largely listed as inhibitors. hit rate 80% among 25. AID 602388, 2012
Of the large screens only hits and unclear results are named; the others gave an inactive call (follow-up assays come after a bar, where shown). The call rests on the fitted dose curve; in most records, active means well fitted curve in the direction sought with a large enough effect; inconclusive means small, poorly fitted or top-dose-only effect, or another doubt; inactive means no such curve, though single readings can be large; an effect the other way counts as inactive or inconclusive.

CN(C)c1ccc(NC(=O)CCSc2nc(-c3ccco3)cc(C(F)(F)F)n2)cc1	G9a inh-1 0.71µM, JMJD2A Tudor inh inconclusive, BAZ2B inh inconclusive (no result: L3MBTL1 block) | G9a inh-2 1.3
COc1ccc(C(=O)NC(=S)Nc2ccc(S(=O)(=O)Nc3cc(OC)ncn3)cc2)cc1	G9a inh-1 inconclusive, BAZ2B inh inconclusive (no result: L3MBTL1 block)
Oc1ccc2ccccc2c1CNc1cnc2ccccc2c1	G9a inh-1 1.4µM, JMJD2A Tudor inh inconclusive, BAZ2B inh inconclusive (no result: L3MBTL1 block) | G9a inh-2 0.5
COc1ccc(OC)c(Nc2nc(=O)c3cccnc3s2)c1	G9a inh-1 0.56µM, HP1b chromo inh inconclusive, JMJD2A Tudor inh 18µM, BAZ2B inh 56µM | G9a inh-2 0.45
Cc1ccc(CNC(=O)CN2C(=O)COc3ccc(S(=O)(=O)N4CCC(C)CC4)cc32)cc1	G9a inh-1 inconclusive (no result: L3MBTL1 block) | G9a inh-2 inconclusive
O=C(Nc1ccc(Br)cc1)c1ccc(F)c(S(=O)(=O)N2CCc3ccccc32)c1	none (no result: L3MBTL1 block)
COC(=O)Cc1sc(-c2ccccn2)nc1-c1ccccc1	G9a inh-1 2.2µM, HP1b chromo inh inconclusive | G9a inh-2 5
COc1cccc(NC(=O)Nc2ccc3c(c2)nc(C)n3C)c1	none
CC(=O)NS(=O)(=O)c1ccc(NC(=S)NC(=O)c2ccco2)cc1	none (no result: G9a inh-1)
Cc1ccc(N(C)C(CNS(=O)(=O)c2ccccc2)c2ccccc2)cc1 (configuration not stated)	G9a inh-1 inconclusive, JMJD2A Tudor inh inconclusive, BAZ2B inh inconclusive (no result: L3MBTL1 block)
COc1ccc(NC(=O)CSc2nc3ncccc3[nH]2)cc1OC	none (no result: L3MBTL1 block)
COc1ccc(N2CCC(CNC(=O)Nc3ccc(OC)cc3OC)C2)cc1 (configuration not stated)	L3MBTL1 block inconclusive, G9a inh-1 inconclusive, JMJD2A Tudor inh 45µM, BAZ2B inh 40µM | G9a inh-2 2.5
Cc1ccc(N2NC3(CCN(C(N)=O)CC3)NC2=O)cc1	G9a inh-1 0.71µM | G9a inh-2 40
Cc1ccc(OC(C)C(=O)Nc2nonc2-c2ccc(Br)cc2)cc1C (configuration not stated)	G9a inh-1 inconclusive (no result: L3MBTL1 block)
CCc1nn2c(=O)cc(COC(=O)c3ccccc3NC(=O)c3ccc(C(C)(C)C)cc3)nc2s1	none (no result: L3MBTL1 block)
CCn1c2ccccc2c2cc(CN3CCN(Cc4ccc(Cl)cc4)CC3)ccc21	G9a inh-1 0.5µM, HP1b chromo inh inconclusive, JMJD2A Tudor inh 7.9µM, BAZ2B inh 16µM (no result: L3MBTL1 block) | G9a inh-2 22
O=C(CSc1nnc2c(n1)[nH]c1ccccc12)Nc1ccc2c(c1)OCO2	G9a inh-1 1.8µM (no result: L3MBTL1 block) | G9a inh-2 1.6
Cn1c(=O)c2c(nc(N3CCOCC3)n2Cc2ccc(Br)cc2)n(C)c1=O	none (no result: L3MBTL1 block)
CCCCOC(=O)c1ccc(NC(=O)CSc2nc3c(c(=O)[nH]2)CCC3)cc1	G9a inh-1 inconclusive (no result: L3MBTL1 block)
COCC(=O)Nc1ccc(N(C)C)cc1	G9a inh-1 2.5µM | G9a inh-2 3.2
CC(C)c1ccc(NC(=O)Cn2cc(S(=O)(=O)Cc3cccc(Cl)c3)c3ccccc32)cc1	none (no result: L3MBTL1 block)
Cc1cc2n(n1)SC(Nc1cccc3ccccc13)N2 (configuration not stated)	G9a inh-1 0.63µM, JMJD2A Tudor inh 50µM | G9a inh-2 0.71
Oc1ccc(NCc2ccccc2OCc2ccccc2)cc1	L3MBTL1 block inconclusive, G9a inh-1 1.8µM, HP1b chromo inh inconclusive, JMJD2A Tudor inh 56µM, BAZ2B inh 28µM | G9a inh-2 5.8
CCOc1ccc(NC(=O)NCC2CCN(c3ccc(OC)cc3)C2)cc1 (configuration not stated)	G9a inh-1 1µM (no result: L3MBTL1 block) | G9a inh-2 1.1
c1coc(CNc2nc3ccccc3s2)c1	none (no result: L3MBTL1 block)
Cc1nn(-c2ccccc2)c2ncc(C(=O)c3cc(Cl)ccc3O)cc12	G9a inh-1 0.79µM, JMJD2A Tudor inh inconclusive, BAZ2B inh inconclusive | G9a inh-2 11
CCCn1cc(S(=O)(=O)c2ccc(CC)cc2)c(=O)c2ccccc21	none (no result: L3MBTL1 block)
CCC1(c2ccccc2)NC(=O)N(CC(=O)Nc2ccc(Cl)c(S(=O)(=O)N3CCCCC3)c2)C1=O (configuration not stated)	none
COc1ccc(N2CCN(CC(=O)Nc3cc(C)on3)CC2)cc1	G9a inh-1 1.8µM, HP1b chromo inh inconclusive, JMJD2A Tudor inh 2.8µM, BAZ2B inh 20µM | G9a inh-2 1.6
COc1ccc(N2CCC(CNC(=O)Nc3ccc(C)c(C)c3)C2)cc1 (configuration not stated)	G9a inh-1 2µM, HP1b chromo inh inconclusive, JMJD2A Tudor inh 25µM, BAZ2B inh 40µM | G9a inh-2 2.5
COCc1c(C(=O)N2CCN(Cc3nc4ccccc4s3)CC2)oc2ccccc12	G9a inh-1 inconclusive, BAZ2B inh inconclusive | G9a inh-2 4
COc1ccc(N2CCC(CNS(=O)(=O)c3cccc(C(F)(F)F)c3)C2)cc1 (configuration not stated)	L3MBTL1 block inconclusive, G9a inh-1 inconclusive, HP1b chromo inh inconclusive, JMJD2A Tudor inh 40µM, BAZ2B inh 10µM | G9a inh-2 0.45
CN(C)c1ccc(NC(=O)CCCc2ccccc2)cc1	G9a inh-1 1.3µM, HP1b chromo inh inconclusive, JMJD2A Tudor inh inconclusive, BAZ2B inh 45µM | G9a inh-2 2.5
Cn1c(N)c(C(=O)COC(=O)c2ncc(Cl)c(Cl)c2Cl)c(=O)n(C)c1=O	none
CC(=O)Nc1ccc(S(=O)(=O)NCCc2csc3nc(-c4ccc(Cl)cc4)nn23)cc1	none (no result: L3MBTL1 block)
c1ccc(-c2ccc(N3CCCC4(CCNCC4)C3)cc2)cc1	none (no result: L3MBTL1 block, HP1b chromo inh, JMJD2A Tudor inh, BAZ2B inh) | RGS4 confirm 27
Cn1c(SCC(=O)NC2CCCCC2)nnc1-c1cccc(N)c1	G9a inh-1 1.6µM | G9a inh-2 2.8
O=C(NCc1cccc(Br)c1)c1ccc(-n2cnc3cccnc32)cc1	none (no result: L3MBTL1 block)
CCCC/C=C/[C@@H](c1ccccc1)C1COC(=O)CC1O (some centres not stated)	none (no result: L3MBTL1 block, G9a inh-1, BAZ2B inh)
CNc1nc(-c2ccccc2)c(-c2ccccc2)s1	none (no result: L3MBTL1 block, G9a inh-1, BAZ2B inh)
CSc1nnc(C2CCCN2)n1C (configuration not stated)	L3MBTL1 block inconclusive, G9a inh-1 2.5µM, JMJD2A Tudor inh inconclusive, BAZ2B inh 18µM | G9a inh-2 4.5
CC(C)NC(=O)Cn1cc(C(=O)COc2ccccc2)c2ccccc21	none
CCOC(=O)N1CCc2c(sc(NCc3cccs3)c2C(=O)Nc2cc(OC)ccc2OC)C1	G9a inh-1 1.6µM, HP1b chromo inh inconclusive, JMJD2A Tudor inh 3.2µM (no result: L3MBTL1 block) | G9a inh-2 1.1
CCc1ccccc1NC(=O)CN(C)Cc1c(O)ccc2ccccc12	G9a inh-1 1.8µM, HP1b chromo inh inconclusive, JMJD2A Tudor inh 56µM, BAZ2B inh inconclusive (no result: L3MBTL1 block) | G9a inh-2 0.4

Assay outcomes: PubChem BioAssay, National Center for Advancing Translational Sciences (NCATS)
